The structures appear in SMILES notation. “And” between values parts separate entries of the source, which are not always exact repeats. Equal entries are not always repeated. Inconclusive results are not listed. The source holds several records for some structures; these can differ, active in one and inactive in another. The source made the active and inactive calls. How the source made its calls: active means hit-call score of the fitted dose curve at least 0.9, where 1 is the maximum; inconclusive means response in the unintended direction; inactive means score below 0.9.

Experiment [1] is described as follows: ATG_M_06_XSP2: Attagene TRANS-FACTORIAL Multi-Species (XSP2) HepG2 Assay for M06 Transcription Factor (Internal Marker) (AID 2283811).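 Further: internal background marker reporter mRNA measured by RT-PCR and capillary electrophoresis; hits are increases in signal above the DMSO baseline.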 A digest of the protocol:
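Readout: fluorescent reporter-mRNA peaks by capillary electrophoresis after RT-PCR and HpaI digest, scored upward relative to DMSO. Transfected HepG2, 24 h chemical exposure, with 3 nM 6-alpha-fluorotestosterone and 1.5 nM norgestrel added.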

Experiment [2] concerns turtle Estrogen Receptor (ERa), gene 101933533. In words: ATG_trERa_XSP2: Attagene TRANS-FACTORIAL Multi-Species (XSP2) HepG2 Assay for turtle Estrogen Receptor (ERa) (AID 2283812).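 Further: actives raise reporter signal above DMSO so AC50 reflects agonist activity.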 The method in brief:
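Readout is reporter mRNA quantified by RT-PCR with capillary electrophoresis after 24 h compound exposure, increase relative to DMSO. Uses transiently transfected human HepG2 liver cells carrying a chimeric turtle ERa-Gal4 receptor driving GAL4-UAS reporters.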

The target of experiment [3] is Estrogen receptor beta (Homo sapiens) (UniProt Q92731). In words: ATG_hERb_XSP2: Attagene TRANS-FACTORIAL Multi-Species (XSP2) HepG2 Assay for human Estrogen Receptor (ERb) (AID 2283813).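 Further: actives raise reporter mRNA above DMSO so AC50 reflects agonist induction.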 A digest of the protocol:
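Transient TRANS reporter system in HepG2: after 24 h of chemical, RNA is reverse-transcribed, reporter cDNA amplified, FAM-labelled and sized by capillary electrophoresis. Induction of the human ERb-Gal4 reporter is measured relative to DMSO.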

Experiment [4] concerns the target GAL4 Transcription Factor (Internal Marker), GAL4 (gene 855828) (UniProt P04386). In words: ATG_GAL4_XSP2: Attagene TRANS-FACTORIAL Multi-Species (XSP2) HepG2 Assay for GAL4 Transcription Factor (Internal Marker) (AID 2283814).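 Further: GAL4 reporter mRNA background control in MRTU transfected cells not a receptor target.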 A digest of the protocol:
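Background-control readout: gain-of-signal fitted against DMSO. After 24 h exposure of transfected HepG2 (MRTU, GAL4-UAS reporters; 3 nM 6-alpha-fluorotestosterone, 1.5 nM norgestrel present), transcripts quantified by RT-PCR and capillary electrophoresis fluorescence.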

Experiment [5] deals with zebrafish Estrogen Receptor (ER1), esr1 (gene 259252) (UniProt P57717). In words: ATG_zfER1_XSP2: Attagene TRANS-FACTORIAL Multi-Species (XSP2) HepG2 Assay for zebrafish Estrogen Receptor (ER1) (AID 2283816). The method in brief: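 After 24 h compound exposure, RNA from transfected HepG2 cells was reverse-transcribed and reporter transcripts resolved by capillary electrophoresis. The TRANS format reads exogenous zebrafish ER1-Gal4 chimera activity on GAL4-UAS elements; gain of signal against DMSO.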
zebrafish Estrogen Receptor (ER1), esr1 (gene 259252), sequence (P57717 whole entry, looked up, the tested form may be a part): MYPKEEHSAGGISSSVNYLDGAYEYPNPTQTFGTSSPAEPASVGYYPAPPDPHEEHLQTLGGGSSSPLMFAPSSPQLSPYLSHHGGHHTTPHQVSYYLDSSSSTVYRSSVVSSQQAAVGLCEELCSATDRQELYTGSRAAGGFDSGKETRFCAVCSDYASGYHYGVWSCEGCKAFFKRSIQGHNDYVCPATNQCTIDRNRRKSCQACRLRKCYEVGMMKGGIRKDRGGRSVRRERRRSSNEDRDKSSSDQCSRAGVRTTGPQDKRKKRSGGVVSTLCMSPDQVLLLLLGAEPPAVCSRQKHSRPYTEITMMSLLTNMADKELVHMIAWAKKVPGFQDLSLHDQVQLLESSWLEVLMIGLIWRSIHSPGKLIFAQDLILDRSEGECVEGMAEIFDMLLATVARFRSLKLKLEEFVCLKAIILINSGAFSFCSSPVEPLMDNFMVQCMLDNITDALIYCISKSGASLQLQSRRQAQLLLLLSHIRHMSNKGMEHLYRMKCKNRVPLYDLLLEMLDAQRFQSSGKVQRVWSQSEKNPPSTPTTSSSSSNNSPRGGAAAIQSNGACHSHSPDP

Experiment [6] concerns the target chicken Estrogen Receptor (ERa), ESR1 (gene 396099) (UniProt P06212). In words: ATG_chERa_XSP2: Attagene TRANS-FACTORIAL Multi-Species (XSP2) HepG2 Assay for chicken Estrogen Receptor (ERa) (AID 2283817).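 Further: actives raise reporter signal above DMSO so AC50 reflects ER activation.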 A digest of the protocol: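 Readout: fluorescent reporter-transcript fragments resolved by capillary electrophoresis after RT-PCR and HpaI cut. Chicken ERa-Gal4 fusion in transiently transfected HepG2, dosed for 24 h; activity taken as increase over DMSO baseline.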

Experiment [7] deals with zebrafish Estrogen Receptor (ER2a), gene 317734. In words: ATG_zfER2a_XSP2: Attagene TRANS-FACTORIAL Multi-Species (XSP2) HepG2 Assay for zebrafish Estrogen Receptor (ER2a) (AID 2283818).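 Further: hits raise reporter mRNA so AC50 reflects activation of zebrafish ER2a.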 The method in brief:
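Multiplexed trans-reporter readout: RT-PCR then capillary electrophoresis of reporter transcripts after 24 h compound treatment. Human HepG2 carries transfected zebrafish ER2a-Gal4 chimera; 3 nM 6-alpha-fluorotestosterone plus 1.5 nM norgestrel present. Induction scored against DMSO.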

Experiment [8] has as its system frog Estrogen Receptor (ER), gene 398734. In words: ATG_frER1_XSP2: Attagene TRANS-FACTORIAL Multi-Species (XSP2) HepG2 Assay for frog Estrogen Receptor (ER) (AID 2283821).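 Further: hits raise reporter mRNA above DMSO baseline so potency means agonist or activator.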 A digest of the protocol: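 Reporter mRNA induction, detected as fluorescence after RT-PCR and capillary electrophoresis, is the endpoint; activity is fitted upward against DMSO. Cells are human liver HepG2 carrying transfected NR-Gal4 chimeras with GAL4-UAS-driven reporters, harvested 24 h post-dosing.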

Experiment [9] relates to zebrafish Estrogen Receptor (ER2b), gene 317733. In words: ATG_zfER2b_XSP2: Attagene TRANS-FACTORIAL Multi-Species (XSP2) HepG2 Assay for zebrafish Estrogen Receptor (ER2b) (AID 2283823).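 Further: fitted upward as reporter gain over DMSO so potency reflects activation.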 A digest of the protocol: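 Reporter transcripts quantified by RT-PCR, fluorescent labelling and capillary electrophoresis after 24 h dosing of transfected HepG2 expressing zebrafish ER2b-GAL4 fusion. Medium contained 3 nM 6-alpha-fluorotestosterone plus 1.5 nM norgestrel; DMSO baseline.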

The target of experiment [10] is Estrogen receptor (Homo sapiens) (UniProt P03372). In words: ATG_hERa_XSP2: Attagene TRANS-FACTORIAL Multi-Species (XSP2) HepG2 Assay for human Estrogen Receptor (ERa) (AID 2283827). The method in brief:
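Trans-activation of exogenous human ERa-Gal4 chimera read in HepG2 as reporter transcript after 24 h exposure; medium included 3 nM 6-alpha-fluorotestosterone and 1.5 nM norgestrel. Quantified by RT-PCR with capillary electrophoresis, positive-direction fitting against DMSO.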

The test system of experiment [11] is frog Estrogen Receptor (ER2), gene 100174814. In words: ATG_frER2_XSP2: Attagene TRANS-FACTORIAL Multi-Species (XSP2) HepG2 Assay for frog Estrogen Receptor (ER2) (AID 2283828). A digest of the protocol: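 Cells were transfected with reporter constructs under GAL4-UAS control, dosed with chemicals for 24 h, then lysed for RNA; the frog ER2-driven reporter mRNA was quantified by capillary electrophoresis of labeled PCR fragments, with activity fitted upward from DMSO.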

The target of experiment [12] is zebrafish Thyroid Hormone Receptor alpha (TRa), thraa (gene 30670) (UniProt Q98867). In words: ATG_zfTRa_XSP1: Attagene TRANS-FACTORIAL Multi-Species (XSP1) HepG2 Assay for zebrafish Thyroid Hormone Receptor alpha (TRa) (AID 2283807). The method in brief:
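Reporter transcripts driven by a chimeric zebrafish TRa–Gal4 protein were measured by RT-PCR with fluorescent labelling and capillary electrophoresis. These came from transiently transfected HepG2 cells after 24 h chemical exposure, with 3 nM 6-alpha-fluorotestosterone added; baseline was DMSO.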

For experiment [13], the target named is human Thyroid hormone Receptor beta (TRb), THRB (gene 7068) (UniProt P10828). In words: ATG_hTRb_XSP1: Attagene TRANS-FACTORIAL Multi-Species (XSP1) HepG2 Assay for human Thyroid hormone Receptor beta (TRb) (AID 2283808). A digest of the protocol:
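Readout is reporter mRNA induction measured by RT-PCR, fluorescent labelling and capillary electrophoresis, fitted upward relative to DMSO. Transiently transfected human HepG2 cells expressing NR-Gal4 chimeras were dosed for 24 h, medium containing 3 nM 6-alpha-fluorotestosterone.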

Experiment [14] deals with zebrafish Thyroid Hormone Receptor beta (TRb), thrb (gene 30607) (UniProt Q9PVE4). In words: ATG_zfTRb_XSP1: Attagene TRANS-FACTORIAL Multi-Species (XSP1) HepG2 Assay for zebrafish Thyroid Hormone Receptor beta (TRb) (AID 2283809). The method in brief:
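HepG2 cells transiently transfected with multiplexed GAL4-UAS reporter units expressing chimeric zebrafish TRb–Gal4. Dosed 24 h with 3 nM 6-alpha-fluorotestosterone present; reporter mRNA measured by RT-PCR, HpaI digestion and capillary electrophoresis; gain of signal versus DMSO.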

Experiment [15] is described as follows: ATG_XTT_Cytotoxicity_XSP1: Cytotoxicity Assessment in the Attagene TRANS-FACTORIAL Multi-Species (XSP1) HepG2 Assay (AID 2283810). The method in brief:
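XTT viability readout taken at 24 hours post-dosing in HepG2 liver cells co-treated with 3 nM 6-alpha-fluorotestosterone. Signal loss relative to DMSO controls reflects cytotoxicity.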

The test system of experiment [16] is chicken Androgen Receptor (AR), gene 422165. In words: ATG_chAR_XSP2: Attagene TRANS-FACTORIAL Multi-Species (XSP2) HepG2 Assay for chicken Androgen Receptor (AR) (AID 2283819).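 Further: hits raise reporter mRNA above DMSO so potency is for activation.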 The method in brief: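 Readout is reporter mRNA induction via RT-PCR/capillary electrophoresis after 24 h chemical exposure, positive direction relative to DMSO. Transiently transfected HepG2 express chimeric chicken AR–GAL4; AR stimulated by 3 nM 6-alpha-fluorotestosterone and 1.5 nM norgestrel.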

A short description of experiment [17]: ATG_M_32_XSP2: Attagene TRANS-FACTORIAL Multi-Species (XSP2) HepG2 Assay for M19 Transcription Factor (Internal Marker) (AID 2283826). A digest of the protocol:
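HepG2 cells transiently transfected with GAL4-UAS reporter units; XSP2 panel included 3 nM 6-alpha-fluorotestosterone and 1.5 nM norgestrel for androgen receptor stimulation. Reporter mRNA read 24 h post-dosing by RT-PCR/capillary electrophoresis; fitted upward versus DMSO.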

For experiment [18], the system named is turtle Androgen Receptor (AR), gene 101947425. In words: ATG_trAR_XSP2: Attagene TRANS-FACTORIAL Multi-Species (XSP2) HepG2 Assay for turtle Androgen Receptor (AR) (AID 2283815).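 On AC50: potency for gain of reporter signal meaning activation above DMSO baseline.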 A digest of the protocol:
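Reporter transcripts were quantified via RT-PCR and capillary electrophoresis and fitted upward against DMSO. Transiently transfected human HepG2 cells carrying NR-Gal4 chimeras were exposed 24 h, with 3 nM 6-alpha-fluorotestosterone plus 1.5 nM norgestrel added.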

Experiment [19] has as its system frog Androgen Receptor (AR), gene 399456. In words: ATG_frAR_XSP2: Attagene TRANS-FACTORIAL Multi-Species (XSP2) HepG2 Assay for frog Androgen Receptor (AR) (AID 2283824).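 Further: reporter mRNA from GAL4-UAS units driven by Xenopus AR-Gal4 chimera; actives raise reporter signal above DMSO so AC50 reflects agonist-like induction.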 A digest of the protocol:
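Reporter transcript induction, read by RT-PCR with fluorescent capillary electrophoresis, in human liver HepG2 cells carrying an exogenous Xenopus AR-Gal4 fusion and GAL4-driven reporters; chemical exposure 24 hours, activity scored upward against DMSO controls.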

Estrogen receptor (Homo sapiens), sequence (P03372 whole entry, looked up, the tested form may be a part): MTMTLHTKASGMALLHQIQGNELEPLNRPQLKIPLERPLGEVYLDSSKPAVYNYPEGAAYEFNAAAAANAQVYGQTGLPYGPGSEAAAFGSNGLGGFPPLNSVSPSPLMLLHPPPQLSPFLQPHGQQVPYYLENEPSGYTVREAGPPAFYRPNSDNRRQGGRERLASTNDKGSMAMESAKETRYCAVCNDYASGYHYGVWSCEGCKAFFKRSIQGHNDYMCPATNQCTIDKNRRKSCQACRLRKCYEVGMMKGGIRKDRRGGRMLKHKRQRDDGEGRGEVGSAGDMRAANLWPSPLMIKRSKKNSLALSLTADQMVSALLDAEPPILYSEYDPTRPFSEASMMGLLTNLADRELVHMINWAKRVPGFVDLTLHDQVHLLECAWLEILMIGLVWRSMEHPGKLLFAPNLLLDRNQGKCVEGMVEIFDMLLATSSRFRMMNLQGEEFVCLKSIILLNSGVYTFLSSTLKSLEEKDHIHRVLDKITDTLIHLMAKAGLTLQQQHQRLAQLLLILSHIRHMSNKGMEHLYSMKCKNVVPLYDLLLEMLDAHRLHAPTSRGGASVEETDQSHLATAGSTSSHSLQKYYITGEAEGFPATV
Estrogen receptor beta (Homo sapiens), sequence (Q92731 whole entry, looked up, the tested form may be a part): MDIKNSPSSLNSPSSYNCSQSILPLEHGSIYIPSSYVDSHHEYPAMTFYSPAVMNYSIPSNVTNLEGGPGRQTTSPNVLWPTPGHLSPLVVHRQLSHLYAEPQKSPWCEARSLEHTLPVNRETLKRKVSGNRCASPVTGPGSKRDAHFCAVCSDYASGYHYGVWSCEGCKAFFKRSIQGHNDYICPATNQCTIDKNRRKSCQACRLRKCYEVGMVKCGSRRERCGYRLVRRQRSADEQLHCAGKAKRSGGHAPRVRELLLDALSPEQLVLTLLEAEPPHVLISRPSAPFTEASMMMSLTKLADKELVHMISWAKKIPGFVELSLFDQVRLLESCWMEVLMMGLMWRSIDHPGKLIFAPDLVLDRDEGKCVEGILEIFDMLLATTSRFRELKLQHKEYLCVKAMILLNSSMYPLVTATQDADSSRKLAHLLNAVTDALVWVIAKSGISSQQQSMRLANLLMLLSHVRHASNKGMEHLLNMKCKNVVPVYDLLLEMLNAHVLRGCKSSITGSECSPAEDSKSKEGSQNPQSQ
chicken Estrogen Receptor (ERa), ESR1 (gene 396099), sequence (P06212 whole entry, looked up, the tested form may be a part): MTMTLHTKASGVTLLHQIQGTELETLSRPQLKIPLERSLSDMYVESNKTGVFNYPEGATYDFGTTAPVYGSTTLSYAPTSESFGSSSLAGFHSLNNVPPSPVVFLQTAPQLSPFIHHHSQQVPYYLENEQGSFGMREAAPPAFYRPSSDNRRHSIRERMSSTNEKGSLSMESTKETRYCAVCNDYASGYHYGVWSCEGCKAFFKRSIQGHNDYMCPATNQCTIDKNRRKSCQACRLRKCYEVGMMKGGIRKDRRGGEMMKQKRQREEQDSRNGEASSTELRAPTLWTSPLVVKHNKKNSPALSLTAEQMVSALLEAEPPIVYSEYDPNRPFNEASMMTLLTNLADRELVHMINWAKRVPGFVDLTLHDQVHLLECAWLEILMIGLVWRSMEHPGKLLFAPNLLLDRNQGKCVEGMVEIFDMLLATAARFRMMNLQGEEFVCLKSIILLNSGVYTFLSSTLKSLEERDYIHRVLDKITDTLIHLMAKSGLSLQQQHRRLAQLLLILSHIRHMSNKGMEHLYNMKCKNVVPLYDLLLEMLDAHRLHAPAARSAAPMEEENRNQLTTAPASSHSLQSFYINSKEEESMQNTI
GAL4 Transcription Factor (Internal Marker), GAL4 (gene 855828), sequence (P04386 whole entry, looked up, the tested form may be a part): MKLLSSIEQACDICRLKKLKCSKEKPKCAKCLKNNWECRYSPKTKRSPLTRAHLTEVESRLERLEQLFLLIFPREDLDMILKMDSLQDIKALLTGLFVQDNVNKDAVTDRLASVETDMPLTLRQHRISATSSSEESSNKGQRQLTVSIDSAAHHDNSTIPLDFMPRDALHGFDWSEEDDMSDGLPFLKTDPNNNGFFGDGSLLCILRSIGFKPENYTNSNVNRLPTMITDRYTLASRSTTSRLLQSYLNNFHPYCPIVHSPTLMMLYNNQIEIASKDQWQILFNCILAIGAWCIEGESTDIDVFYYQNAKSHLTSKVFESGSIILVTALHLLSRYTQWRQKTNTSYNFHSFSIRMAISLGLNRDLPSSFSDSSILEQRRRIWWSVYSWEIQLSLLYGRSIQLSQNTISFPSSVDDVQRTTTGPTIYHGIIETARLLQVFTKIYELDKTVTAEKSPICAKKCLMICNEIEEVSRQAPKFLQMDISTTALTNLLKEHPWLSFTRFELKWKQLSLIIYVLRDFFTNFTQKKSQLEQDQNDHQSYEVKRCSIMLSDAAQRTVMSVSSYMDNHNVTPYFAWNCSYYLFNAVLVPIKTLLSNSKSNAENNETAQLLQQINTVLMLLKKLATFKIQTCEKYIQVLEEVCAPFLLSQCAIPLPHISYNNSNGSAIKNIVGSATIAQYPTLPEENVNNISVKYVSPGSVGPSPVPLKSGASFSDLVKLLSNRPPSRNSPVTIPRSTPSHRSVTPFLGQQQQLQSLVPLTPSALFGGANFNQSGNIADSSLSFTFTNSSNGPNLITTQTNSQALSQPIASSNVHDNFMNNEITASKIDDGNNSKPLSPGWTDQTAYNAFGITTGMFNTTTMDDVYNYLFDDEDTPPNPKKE
zebrafish Thyroid Hormone Receptor beta (TRb), thrb (gene 30607), sequence (Q9PVE4 whole entry, looked up, the tested form may be a part): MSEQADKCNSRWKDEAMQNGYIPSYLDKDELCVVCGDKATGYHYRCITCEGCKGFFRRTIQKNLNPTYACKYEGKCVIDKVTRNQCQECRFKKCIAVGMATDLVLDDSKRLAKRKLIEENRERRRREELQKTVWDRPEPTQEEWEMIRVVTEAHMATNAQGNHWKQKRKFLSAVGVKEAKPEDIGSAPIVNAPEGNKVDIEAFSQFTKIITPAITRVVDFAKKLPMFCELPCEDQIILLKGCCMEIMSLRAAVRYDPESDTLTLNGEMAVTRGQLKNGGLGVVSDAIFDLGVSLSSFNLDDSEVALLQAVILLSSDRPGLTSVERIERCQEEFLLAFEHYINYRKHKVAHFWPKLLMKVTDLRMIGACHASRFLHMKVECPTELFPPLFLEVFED
zebrafish Thyroid Hormone Receptor alpha (TRa), thraa (gene 30670), sequence (Q98867 whole entry, looked up, the tested form may be a part): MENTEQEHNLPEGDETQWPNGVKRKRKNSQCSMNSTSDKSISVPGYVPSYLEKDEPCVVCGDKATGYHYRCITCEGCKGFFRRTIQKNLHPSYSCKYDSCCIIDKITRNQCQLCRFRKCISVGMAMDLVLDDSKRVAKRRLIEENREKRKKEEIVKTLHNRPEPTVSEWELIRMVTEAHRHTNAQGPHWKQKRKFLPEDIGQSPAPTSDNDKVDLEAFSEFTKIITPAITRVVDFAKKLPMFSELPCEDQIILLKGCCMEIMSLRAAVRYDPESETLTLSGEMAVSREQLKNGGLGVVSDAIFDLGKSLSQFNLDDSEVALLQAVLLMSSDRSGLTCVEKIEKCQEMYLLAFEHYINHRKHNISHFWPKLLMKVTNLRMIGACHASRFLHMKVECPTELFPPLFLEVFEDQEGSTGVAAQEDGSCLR
human Thyroid hormone Receptor beta (TRb), THRB (gene 7068), sequence (P10828 whole entry, looked up, the tested form may be a part): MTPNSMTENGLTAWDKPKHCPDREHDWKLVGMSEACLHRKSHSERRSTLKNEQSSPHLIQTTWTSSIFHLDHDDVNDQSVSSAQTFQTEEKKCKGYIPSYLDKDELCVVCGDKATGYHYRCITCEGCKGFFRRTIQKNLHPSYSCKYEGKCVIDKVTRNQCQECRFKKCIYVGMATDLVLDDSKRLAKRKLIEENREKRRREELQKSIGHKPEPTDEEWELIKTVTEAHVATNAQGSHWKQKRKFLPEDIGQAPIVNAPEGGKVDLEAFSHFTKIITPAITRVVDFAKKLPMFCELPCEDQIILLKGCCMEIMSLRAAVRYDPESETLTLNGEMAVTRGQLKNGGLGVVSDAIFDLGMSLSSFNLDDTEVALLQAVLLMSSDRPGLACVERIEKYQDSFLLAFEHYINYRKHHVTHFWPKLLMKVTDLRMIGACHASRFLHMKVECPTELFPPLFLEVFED

`c1ccc2c(c1)Nc1ccccc1S2`: the result in experiment [1], in experiment [4] and in experiment [5] was inactive. Besides, the AC50 in experiment [2] is 10.7 µM (active) and 6.48 µM (active); in experiment [3], 27.2 µM (active) and 5.66 µM (active); in experiment [6], 11.3 µM (active) and 4.72 µM (active); in [7], 19 µM (active) and 6.16 µM (active); in experiment [8], 14.7 µM (active) and 13.2 µM (active); in experiment [9] it was 52.1 µM (active) and 27.9 µM (active). In addition, the AC50 in [10] was 12.7 µM (active) and 8.42 µM (active); in [11], 16.7 µM (active) and 5.21 µM (active).
With `O=P(Oc1ccccc1)(Oc1ccccc1)Oc1ccccc1`, the half-maximal activity concentration (AC50) in experiment [12] was 25.4 µM (active); in experiment [9] it was 7.88 µM (active); in [10], 1.44 µM (active); in experiment [11], 2.82 µM (active). For the same compound, the result in experiment [13], in experiment [14], in experiment [15], in [1], in experiment [4] and in experiment [5] was inactive. Further, the result in [6], in experiment [7], in experiment [16] and in experiment [17] was inactive.
Turning to `O=S(=O)(c1ccc(O)cc1)c1ccc(O)cc1`, the outcome in experiment [1], in [18], in [16] and in experiment [19] was inactive. Further, the AC50 in experiment [2] is 2.98 µM (active) and 2.14 µM (active); in experiment [3], 1.66 µM (active) and 1.76 µM (active); in experiment [18], 27 µM (active); in experiment [5], 41.8 µM (active) and 17.2 µM (active); in experiment [6] it was 2.24 µM (active) and 2.5 µM (active); in experiment [7], 5.32 µM (active) and 3.79 µM (active). Also, the AC50 was 27.1 µM (active) in [16]; 2.94 µM (active) and 894 nM (active) in experiment [8]; 6.5 µM (active) and 3.07 µM (active) in [9]; 8.07 µM (active) in experiment [19]; 1.87 µM (active) and 2.38 µM (active) in [10]; 26.9 µM (active) and 5.73 µM (active) in experiment [11].

By AC50 is commonly meant the concentration giving half of the maximal activity seen.

These data come from PubChem BioAssay (EPA / NIEHS).
